Experimental data published in the supplement of paper PMC10338343.
± gives the standard deviation.

test system: EfPiwi piRISC loaded with L1MC piRNA (26 nt); experiment: pre-steady-state target cleavage rate (min^-1); auxiliary factor: 500 nM Ephydatia muelleri Gtsf1; guide: L1MC piRNA 5'p-UAACUAAAUACUAUGCAAGCUGUAGG; MIWI and MILI are mouse PIWI proteins and EfPiwi is from a freshwater sponge; tags in brackets are library labels; higher = faster piRNA-guided slicing of the target
Outline: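 The pre-steady-state cleavage rate was obtained by Cleave-'n-Seq with a burst-and-steady-state fit. A transcribed, DNA-blocked target RNA library (0.1 nM) was mixed with 1 nM active affinity-purified piRISC carrying one synthetic guide, with or without 500 nM GTSF1 partner protein, in HEPES–potassium acetate buffer at 33 °C for 0–8 or 0–960 min. Uncleaved targets were sequenced and normalised to depth and to weakly complementary targets, with three trials pooled and k3 capped at 0.0001 min^-1.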

Sequence	pre-steady-state target cleavage rate
UCCUGGUACAGCUUGCAUAGUAUUUAGUUC [g2:g24:cont:t1C]	0.0096 ± 0.0039
UCCUGGAUGUGCUUGCACAGUAUUUAGUUA	0.00686 ± 0.0028
UCCUGGAUCAGCUUGCAAACUAUUUAGUUA	0.00476 ± 0.003
UCCUCCUACAGCCUUGCAUAGUAUUUAGUUA	0.0222 ± 0.0079
UCCUGGAUGAGCUUGCAUUGUAUUUAGUAA	0.00311 ± 0.0025
UCCUGGUUCAGCUUGCAUAGUAUAUAGUUA	0.00607 ± 0.0027
UCCUCCUACAGCUUGGAUAGUAUUAAGUUA	0.00905 ± 0.0043
UCCUGCUACAGGAAGCAUAGUAUUUAGUAA	0.00302 ± 0.0027
UCCUGCUACAGCUUGCAUAGUACUUAGUUA	0.00608 ± 0.0018
UCCUGGAUCACGAUGCAUAGUAUUUAGUUA	0.0115 ± 0.004
UCCUGGAACAGCAUGCUUAGUAUUUAGUUA	0.00591 ± 0.0025
UCCUCGUACAGCUAGCAUAGUAUUUAGUUA	0.0402 ± 0.01
UCCUGCUACAGCUUGGAUAGUAUUUAGUUA	0.017 ± 0.0041
UCCUGGAACAGCUUGCAUAGUAUUUAGUCA	0.0042 ± 0.0024
UCCUGGUACAGCCUUGCAUAGUAUUUAGUUA	0.0209 ± 0.0073
UCCUGCUACAGCUUGCAUAGUAUUUACGUUA	0.00429 ± 0.002
